# This is a sample that favours compounds with a hit; in the whole collection about 11% have one here.
# JMJD2E inh: inhibitors of human JMJD2E histone demethylase; JMJD2E catalytic domain, FDH-coupled NADH fluorescence (FDH is formaldehyde dehydrogenase); hit rate 1.6% among 230,000; B2RXH2; Potency, µM (doses to about 57.1 µM), without a hit: at the highest dose activity change, negative = inhibition, most hits filed as inhibitors;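 also: potency is read from the fitted curve at half-maximal effect; 0% = wells with enzyme and -100% = buffer wells without enzyme; nearly all actives have a fitted effect of over 50% in size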
# ALDH1A1 inh: ALDH1A1 (human) enzyme inhibition | P00352 | Purified ALDH1A1, NADH fluorescence, propionaldehyde substrate | Potency, µM (highest dose often 75.3 µM), without a hit: at the top dose activity, negative = inhibition, actives largely listed as inhibitors | hit rate 7.3% among 220,000 | AID 1030;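 also: potency is read from the fitted curve at half-maximal effect; plate controls were no enzyme wells and a reference inhibitor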
# Target sequence (P00352 whole entry, looked up): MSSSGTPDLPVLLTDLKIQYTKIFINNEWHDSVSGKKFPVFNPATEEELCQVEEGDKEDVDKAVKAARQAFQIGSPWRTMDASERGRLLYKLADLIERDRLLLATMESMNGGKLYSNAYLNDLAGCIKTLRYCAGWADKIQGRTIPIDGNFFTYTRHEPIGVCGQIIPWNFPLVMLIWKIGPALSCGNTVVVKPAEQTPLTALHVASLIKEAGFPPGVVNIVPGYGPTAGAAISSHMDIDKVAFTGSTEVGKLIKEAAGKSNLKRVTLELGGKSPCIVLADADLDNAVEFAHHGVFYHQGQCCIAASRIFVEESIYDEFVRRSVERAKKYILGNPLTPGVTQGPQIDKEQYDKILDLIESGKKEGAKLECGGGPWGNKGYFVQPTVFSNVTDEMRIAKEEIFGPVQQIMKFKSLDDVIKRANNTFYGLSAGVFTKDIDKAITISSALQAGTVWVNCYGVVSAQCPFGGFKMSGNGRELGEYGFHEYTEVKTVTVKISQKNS
# HPGD inh: HPGD (human) dehydrogenase inhibition | P15428 | purified HPGD, NADH fluorescence kinetic, PGE2 substrate | Potency, µM, for inactives: top-dose activity change, negative = inhibition, usual class: inhibitors | hit rate 4.3% among 150,000 | AID 894; also: potency is read from the fitted curve at half-maximal effect
#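 20 nM HPGD preincubated 15 min at room temperature with compound in 50 mM Tris-HCl pH 8, 0.01% Tween 20. Started with 1 mM NAD+ and 30 uM prostaglandin E2; NADH fluorescence (360/450 nm) read 5 times over 30-s intervals, last minus first.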
# PNC assembly inh: blocks assembly of the perinucleolar compartment | PC3M PTB-GFP, PNC prevalence imaging, 16 h; hits give low values | hit rate 3.1% among 140,000 | activity change (PNC), negative = inhibition, % at 10 µM;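 active = readout at or below -70, meaning at least 70% loss of cells showing the perinucleolar compartment, a nuclear body marking cancer cells; inconclusive = readout between -30 and a set limit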;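 also: plate controls were DMSO wells for no effect and camptothecin positive control wells for full effect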
#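 Compounds are pinned in duplicate onto adhered PC3M cells stably expressing GFP-tagged PTB and incubated 16 h at 37 C. Cells are then fixed, nuclei stained with Hoechst, and PNC-positive cells counted.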
# * hit, by the source's call; ? = inconclusive; nt = no result shown; ! = not confirmed by another sample; [ ] = remark or other dose. Unless noted, calls follow the shape of the dose curve; as a rule, active = well fitted inhibition curve with a large enough effect (not every such curve was filed as active); inconclusive = small, poorly fitted or top-dose-only effect, or another doubt; inactive = no such curve, though single readings can be large or run the other way. Unless noted, % is scaled to controls: 0 for no effect and ±100 for the full control effect.
SMILES,JMJD2E inh,ALDH1A1 inh,HPGD inh,PNC assembly inh
Cc1c(N2C(=O)/C(=C\c3ccc(N(C)C)cc3)N(C)C2=S)c(=O)n(-c2ccccc2)n1C,-1%,4.5µM*,-7%,?
Cc1ccc(C)c(Nc2c([N+](=O)[O-])c(=O)oc3ccccc23)c1,4%,nt,nt,nt
Brc1ccc(/C=N/n2cnnc2)s1,3%,nt,nt,nt
CC/C(=N/Nc1ccccc1Cl)c1cnnc(-c2ccccc2)n1,-5%,2%,-13%,290
O=c1oc2cc(OCc3ccc(F)cc3F)ccc2cc1-c1ccc2ccccc2n1,-1%,-1%,?,9
Cc1c2c(nc3c(C(=O)NC4CC4)cnn13)CCCC2,-6%,-2%,20µM*,14
COc1cc(/C=C2\SC(=O)N(CCN)C2=O)ccc1OS(=O)(=O)c1cc(C)ccc1C,-6%,-3%,nt,nt
O=C(Nc1ccc(Cl)cc1)Nc1ccc(S(=O)(=O)Nc2ncccn2)cc1,?,-3%,nt,nt
Cn1nnc2cc(C(=O)NC(C)(C)C)ccc21,0%,3%,-6%,14
CCc1cc2c(c(CC)n1)CCC(=O)N2Cc1ccc(-c2ccccc2-c2nn[nH]n2)cc1,3%,6%,-6%,nt
COCCCN=C(c1ccco1)n1c(=S)nc(-c2ccco2)n(CCCOC)c1=S,?,3.5µM*,28µM*,?
Cc1ccccc1OCCCC(=O)NCc1ccco1,4%,4%,25µM*,15
O=C(Nc1nc2c(s1)CCc1ccccc1-2)c1cccs1,-24%,-3%,-13%,-19
Cc1cc(=O)[nH]c(-c2cccnc2)n1,3%,4%,nt,nt
Cc1ncc([N+](=O)[O-])n1CCO,-7%,7.9µM*!,-21%,43
Cc1cc2oc(=O)cc(-c3ccccc3)c2c(C)c1-c1ccc(C#N)cc1,nt,13µM*,-21%,nt
CC(=NCC(=O)O)c1ccccc1,nt,5%[13.5 µM],0%,nt
COc1ccc(C2=NO[C@@H]3C(=O)N(c4cccc(C)c4C)C(=O)[C@H]23)cc1OC,5%,5%,0%,24
COc1ccc(NC(=S)NCCCCCC(=O)C[N+](=O)[O-])cc1,-2%,2.5µM*,nt,nt
Cc1ccc(NC(=O)CCl)c(C)c1,6%,0.28µM*,nt,nt
CCOc1ccc(C(=O)NCC(=O)N2CCc3ccccc3C2)cc1OCC,-2%,-2%,nt,nt
CCOC(=O)N1N=C(CC)CC1(O)C(F)(F)F (stereo not given),5%,6%,2%,-86*
COc1cccc(=O)c2c(C)n(-c3cc(C)cc(C)c3)c(C)c12,1%,-5%,28µM*,66
Oc1ccc(Br)cc1-c1ccn[nH]1,-15%,0%,-21%,-17
CC(C)(C)NC(=O)CN(C(=O)c1csnn1)c1cccc2c1CCCC2,4%,-1%,nt,nt
SMILES,JMJD2E inh,ALDH1A1 inh,HPGD inh,PNC assembly inh
COc1ccc(C(=O)Nc2ccc(C3=NNC(=O)CC3C)cc2NC(=O)c2ccc(OC)cc2)cc1 (stereo not given),?,2µM*,nt,nt
S=C1NCCNC(=S)NCCOCCOCCN1,-2%,1%,nt,nt
CCOC(=O)c1nn(-c2ccc(C)cc2)c(=O)c2c(N)scc12,?,18µM*,-16%,?
CCCN1C(=O)SC(CC(=O)Nc2cccc3ccccc23)C1=O (stereo not given),?,22µM*,-5%,-25
CN1C(=O)/C(=C/c2ccccc2OCc2ccc(C(=O)O)cc2)NC1=S,?,3%,nt,nt
NC(=O)c1c(NC(=O)COC(=O)c2ccc(S(=O)(=O)Nc3ccccc3)cc2)sc2c1CCCC2,1%,1%,nt,nt
O=[N+]([O-])c1ccccc1/C=N/Nc1nccnc1Cl,5%,?,-14%,-7
CCCCCCCCCCCCCCC1CO1 (stereo not given),nt,12%,-2%,nt
CCOC(=O)C1CCN(c2c(NCc3ccc(C(=O)Nc4ccc(C)cc4)cc3)c(=O)c2=O)CC1,-1%,nt,nt,nt
COc1ccc(S(=O)(=O)N2CCN(CCO)CC2)cc1-c1nnc2c3ccccc3c(C)nn12,-5%,-11%,?,42
O=C(O)CN(CC(=O)O)Cc1cc2c(-c3ccccc3C(=O)O)c3cc(CN(CC(=O)O)CC(=O)O)c(=O)cc-3oc2cc1O,4µM*,-11%,?,nt
CCCNC(=O)NNC(=O)c1ccc(F)cc1,11%,17%,nt,nt
C/C(=N\NC(=O)c1csc(C)c1C)c1ccc(C)s1,3%,3%,14µM*,23
CCOC(=O)c1c(C)c(C(=O)NCCCOC)c(C)n1C,5%,1%,?,49
COc1cccc(C2C3=C(Nc4[nH]n(-c5ccccc5)c(=O)c42)c2ccccc2C3=O)c1 (stereo not given),7%,20µM*,-15%,?
Cc1cc(NC(=O)CC2(CC(=O)O)CCCC2)n(C)n1,-2%,nt,nt,nt
Cc1ccc(-c2nnn(CC(=O)N(Cc3ccco3)C(C(=O)NC3CCCC3)c3cccs3)n2)o1 (stereo not given),-9%,4%,-12%,-100*
C=CCNS(=O)(=O)c1cc(S(=O)(=O)NCC=C)c(OC)cc1OC,2%,1%,nt,nt
CCOC(=O)N/N=C(\C)c1ccc(OC(F)F)cc1OC(F)F,9%,20%,-3%,-14
Cc1ccc2cc(CN(CCN(C)C)C(=S)Nc3ccccc3)c(=O)[nH]c2c1C,-14%,2%,nt,nt
COc1ccc(-c2oc(NC(=O)CCl)c(C#N)c2-c2ccc(OC)cc2)cc1,?,2.5µM*,-16%,25
O=[N+]([O-])c1cccnc1N/N=C/c1ccccc1O,-9%,89µM*,nt,nt
Cc1ccccc1NC(=S)N/N=C/c1ccc(O)cc1O,14µM*,nt,nt,nt
Cc1cccc(C)c1NC(=S)NC(C)CCc1ccccc1 (stereo not given),4%,5%,-5%,-82*
O=C(CN1C(=O)NC2(CCCCC2)C1=O)N1CCN(S(=O)(=O)c2ccccc2)CC1,-1%,-4%,nt,nt
Cc1ccc(/C=N/NC(=O)c2nn(C)cc2Cl)cc1,-2%,6%,-2%,-16
CCc1nnc(NS(=O)(=O)c2ccc(NC(=S)NC(=O)/C=C/c3ccc(C(C)C)cc3)cc2)s1,-11%,-73%,25µM*,15
CN(C)c1ccc(C(C(=O)NC(C)(C)C)N(C(=O)c2csnn2)C2CC2)cc1 (stereo not given),-21%,5.6µM*,?,-96*
CCN1CCCC1CNCc1cccc(OC)c1OCc1ccccc1F (stereo not given),26%,-1%,-1%,-28

# Screening data deposited in PubChem by National Center for Advancing Translational Sciences (NCATS).
